Assay outcomes from PubChem.
Only some compounds are listed: those with a hit (about 6.9% of all), similar ones and a draw of the others.
KB-V1 MDR tox: kills drug-selected multidrug resistant KB-V1 cells | hit rate 3.4% among 400,000 | KB-V1 MDR cells viability, CellTiter-Glo, 72 h | Potency, µM (highest dose often 46.1 µM), usual class: cytotoxic; also: potency is read from the fitted curve at half-maximal effect; % is scaled to controls: 0 for no effect and ±100 for the full control effect; nearly all actives have a fitted effect of over 60% in size
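Following 72 h at 37 degrees C with compound, KB-V1 cell viability was read by CellTiter-Glo luminescence, medium being phenol-red-free DMEM plus 10% FBS; concentration-response parameters came from normalized, curve-fitted qHTS data.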
S-ASM inh: human S-ASM enzyme inhibition; P17405; placental ASM, HMU-PC fluorogenic substrate, 60 min; Potency, µM (titrated, usually from 57.5 µM), for inactives: top-dose activity change, negative = inhibition, hits mostly inhibitors; hit rate 0.006% among 340,000; also: potency is read from the fitted curve at half-maximal effect
Target sequence (P17405 47-631 limits assumed): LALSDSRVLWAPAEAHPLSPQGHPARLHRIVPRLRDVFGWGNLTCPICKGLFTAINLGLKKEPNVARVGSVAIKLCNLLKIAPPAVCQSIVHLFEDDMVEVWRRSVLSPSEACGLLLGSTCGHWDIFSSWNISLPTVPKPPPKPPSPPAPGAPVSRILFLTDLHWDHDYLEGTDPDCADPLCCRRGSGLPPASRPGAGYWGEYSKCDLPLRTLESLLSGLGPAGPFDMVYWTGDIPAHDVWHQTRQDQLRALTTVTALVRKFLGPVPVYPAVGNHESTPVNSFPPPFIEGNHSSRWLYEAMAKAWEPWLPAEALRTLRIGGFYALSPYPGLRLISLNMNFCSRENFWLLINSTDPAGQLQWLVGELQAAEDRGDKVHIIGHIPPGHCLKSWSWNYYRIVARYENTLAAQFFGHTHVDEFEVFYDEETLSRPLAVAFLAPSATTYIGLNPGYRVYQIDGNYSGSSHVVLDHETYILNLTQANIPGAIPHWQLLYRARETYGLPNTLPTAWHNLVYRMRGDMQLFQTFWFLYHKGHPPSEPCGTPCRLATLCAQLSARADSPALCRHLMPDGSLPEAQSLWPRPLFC
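Fluorogenic HMU-PC substrate (9 uM final) is turned over by placental ASM in 60 min at 37 C after a 10 min compound preincubation. Reaction ended by alkaline stop (pH 10), with fluorescence read at 386/447 nm.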
MCF10A rerep: induces DNA re-replication in MCF 10a normal breast cells. MCF 10A DNA re-replication, Hoechst nuclear intensity, 48 h. Potency, µM (top dose mostly 46.1 µM), inactives show at the top dose activity, positive = re-replication, most hits filed as activators. hit rate 2.9% among 350,000. AID 624296; also: potency is read from the fitted curve at half-maximal effect; % of control where 0% means no effect; nearly all actives have a fitted effect of over 50% in size
KB-3-1 cytotox: KB-3-1 parental cell cytotoxicity. KB-3-1 viability, CellTiter-Glo ATP luminescence, 72 h. Potency, µM (top dose mostly 46.1 µM), hits mostly cytotoxic. hit rate 1.4% among 400,000. AID 1347075; also: potency is read from the fitted curve at half-maximal effect; % is scaled to controls: 0 for no effect and ±100 for the full control effect; nearly all actives have a fitted effect of over 60% in size
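KB-3-1 cells, DMEM (no phenol red) + 10% FBS; compound by pin transfer, 72 h, 37 °C. Readout: CellTiter-Glo luminescence after 10 min. Data normalized, curve-fitted.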
Giardia kill: Giardia lamblia killing; activity change, % at 7.66 µM, hits read low; Giardia lamblia trophozoite viability; hit rate 0.15% among 340,000; AID 540267; in the data active = activity change below about -80%; inconclusive = between about -30% and that limit;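 also: parasites exposed to compound for two days anaerobically before the ATP read; % is scaled to controls: 0 for no effect and ±100 for the full control effect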
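Luminescence from cellular ATP indicates surviving trophozoites (100 cells/well) following 48 hrs anaerobic compound treatment at 37 deg C; signal develops 15-30 min at room temperature.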
SW480 rereplic: induces DNA re-replication in SW480 colon adenocarcinoma cells; SW480 DNA re-replication, Hoechst DNA content imaging, 48 h; Potency, µM (doses to about 46.1 µM), without a hit: top-dose re-replication activation, hits mostly activators; hit rate 1.8% among 340,000; AID 624297; also: potency is read from the fitted curve at half-maximal effect; % of control where 0% means no effect; nearly all actives have a fitted effect of over 55% in size
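Image-based DNA-content assay: after two days of treatment, nuclei were labelled with the DNA dye Hoechst and imaged, and hits were compounds raising the count of nuclei showing high fluorescence intensity.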
Active calls of the source: *; i = inactive; ? = inconclusive; nt = not tested or not shown. Unless noted, calls follow the shape of the dose curve; as a rule, active = well fitted curve in the direction sought with a large enough effect; inconclusive = small, poorly fitted or top-dose-only effect, or another doubt; inactive = no such curve, though single readings can be large; an effect the other way counts as inactive or inconclusive.

SMILES | KB-V1 MDR tox | S-ASM inh | MCF10A rerep | KB-3-1 cytotox | Giardia kill | SW480 rereplic
CCOc1cc(/C=C2\SC(=N)N(c3nccs3)C2=O)ccc1OCCN1CCOCC1 | 7.3µM* | -10% | 8% | i | ? | ?
CC(=O)N1CCc2c(sc3c2c(=O)n(CCc2ccccc2)c(=O)n3Cc2ccccc2C)C1 | ? | nt | nt | i | nt | nt
Cc1[nH]c2ccc(C(=O)N3CCN(c4ccccc4Cl)CC3)cc2c1C | i | -16% | ? | i | 2 | ?
COc1ccc(NC(=O)c2ccc3[nH]c(C)c(C)c3c2)c(OC)c1 | i | 1% | 18% | i | 1 | 5%
O=C(Cn1c(=O)oc2ccccc21)NCc1cccc(Cl)c1 | i | nt | nt | i | nt | nt
COc1ccc(CCC(=O)OCc2csc(CC(=O)Nc3ccccc3C)n2)cc1 | i | 1% | 1% | i | -10 | -3%
CCOc1ccccc1NC(=O)CN1C(=O)C2(SCC(=O)N2c2cccc(F)c2)c2ccccc21 (centres undefined) | i | nt | nt | i | nt | nt
COc1ccc(/C=C/C(=O)c2ccc(OC)cc2OC)cc1 | ? | 10% | 24µM* | ? | 0 | 21µM*
CCOC(CNC(=O)c1ccc(N2CCc3ccccc32)c([N+](=O)[O-])c1)OCC | 2.6µM* | -17% | 17% | ? | 18 | -30%
CN(Cc1ccccc1)Cc1nc2c(c(=O)n(C)c(=O)n2C)n1Cc1ccccc1Cl | 9.2µM* | 4% | -3% | i | -8 | -7%
O=C(NCC1CC1)C1Cc2c(-c3ccc(Cl)cc3)ccnc2O1 (centres undefined) | ? | nt | nt | i | nt | nt
CCn1nnc2cc(C(=O)Nc3ccc(C)c(Cl)c3)ccc21 | ? | nt | nt | i | nt | nt
CCCCCc1c(CC)ncn1CCc1ccccc1OC | ? | nt | nt | 16µM* | nt | nt
O=C1C(Cl)=C(N2CCC(C(=O)O)CC2)C(=O)c2ccccc21 | ? | 7% | ? | i | 18 | 0%
CC(=O)c1cc(-c2ccccc2)n(CC(=O)Nc2ccc(C)c(C)c2)c1C | i | 0% | 23µM* | i | -7 | 4%
Nc1[nH]c(=O)nc2nnsc12 | i | nt | nt | ? | nt | nt
CSc1nccc(-c2nn(-c3ccc(C)cc3)ccc2=O)n1 | 2.9µM* | 9% | 8.2µM* | 5.2µM* | -2 | 13µM*
O=C(CCNS(=O)(=O)c1ccc2c(c1)CCN2C(=O)C1CC1)N1CCN(c2ccc(F)cc2)CC1 | i | nt | nt | i | nt | nt
O=C(Nc1ccc(F)c(Cl)c1)C1Cc2c(-c3ccco3)ccnc2O1 (centres undefined) | 21µM* | nt | nt | ? | nt | nt
COc1ccc(C(=O)C(CCCCC(CN(C)C)C(=O)c2ccc(OC)cc2)CN(C)C)cc1 (centres undefined) | 13µM* | 1% | ? | i | 11 | ?
COC(=O)c1ccc(N2CCc3ccccc32)c([N+](=O)[O-])c1 | i | -29% | ? | i | -18 | -6%
Cc1cccn2c(=O)c3cc(S(=O)(=O)c4ccc(Br)cc4)c(=N)n(C4CCCCC4)c3nc12 | i | 26% | 12% | i | 1 | ?
CC1CC(C)C(=NNC(N)=O)C(C(O)CC2CCC(=O)NC2=O)C1 (centres undefined) | ? | 1% | ? | 12µM* | ? | -1%
COc1ccc(-c2cn[nH]c2-c2ccc(OCc3ccccc3F)cc2O)cc1OC | 18µM* | -11% | ? | ? | 28 | ?
CN(Cc1ccc(OC(F)F)cc1)C(=O)c1ccc(S(=O)(=O)N(C)c2ccccc2)cc1 | i | -3% | 12% | ? | -4 | -11%
SMILES | KB-V1 MDR tox | S-ASM inh | MCF10A rerep | KB-3-1 cytotox | Giardia kill | SW480 rereplic
Cn1c(SCC(=O)NC2CCCCC2)nnc1-c1ccccc1F | i | 2% | -20% | i | -11 | 9.2µM*
C/C(=N\NC(=S)NCc1ccccc1)c1ccc(C(C)(C)C)cc1 | 18µM* | -5% | ? | i | -16 | 4%
C(=C\c1ccnc2ccccc12)/c1cc2c3c(c1)CCCN3CCC2 | i | nt | nt | i | nt | nt
Cc1c(C(=O)Nc2ccc(C(=O)Nc3ccccc3)cc2)cccc1[N+](=O)[O-] | ? | 2% | 17% | i | -11 | -7%
CCOc1ccc(-c2cc3c(=O)n(Cc4nc(-c5cccc(OC)c5OC)oc4C)ccn3n2)cc1Cl | i | nt | nt | i | nt | nt
Cc1ccc(-c2c[n+](Cc3cccc(Cl)c3)c3n2CCC3)cc1 | i | -2% | 9% | 8.2µM* | -13 | -5%
C=C1C=C(C(F)F)n2ncc(C(=O)N3CCCCC3)c2N1 | i | nt | nt | ? | nt | nt
Cc1cc(C)cc(OCC(=O)N(C)CC(=O)Nc2ccc(Cl)c(C(F)(F)F)c2)c1 | i | -6% | 6.5µM* | ? | 15 | 3%
Cc1ccc(-n2ccnc(NCCc3ccc(S(N)(=O)=O)cc3)c2=O)cc1C | i | nt | nt | i | nt | nt
CC(C)(C)NC(=O)CN(Cc1cccs1)C(=O)CN1C(=O)C(=O)c2ccccc21 | i | 1% | 2.1µM* | i | -2 | ?
Cc1c(C(=O)NCc2ccccc2C(F)(F)F)sc(=O)n1Cc1ccc(S(=O)(=O)N(C)C)cc1 | 8.2µM* | nt | nt | ? | nt | nt
O=C(NCCN1CCOCC1)c1ccc2c(c1)N(Cc1ccccc1)C(=O)c1ccccc1S2 | i | -1% | ? | i | 14 | -12%
CCn1c2ccccc2c2cc(NC(=O)c3cc(OC)cc(OC)c3)ccc21 | 2.3µM* | -5% | 1.5µM* | ? | -1 | 0.65µM*
O=c1c2cc(Br)ccc2[nH]c(=S)n1Cc1ccccn1 | 16µM* | -2% | -4% | i | -7 | -8%
O=C(CSc1ccc(Br)cc1)NCC(c1cccs1)N1CCOCC1 (centres undefined) | ? | 3% | 10% | 16µM* | -1 | 3%
COc1ccc(-c2nc(N3CCCCCC3)sc2C(=O)c2ccccc2)cc1 | i | -13% | 15µM* | i | 1 | 6%
Cc1cc(NC(=O)/C=C/c2ccco2)ccc1NC(=O)c1ccccc1 | i | 0% | 17% | i | -24 | 11%
COc1ccccc1N1CCN(c2csc3ccc(Cl)cc3c2=O)CC1 | i | nt | nt | i | nt | nt
Cc1cccc(S(=O)(=O)c2c(N)n(/N=C/c3ccco3)c3nc4ccccc4nc23)c1 | 3.7µM* | 276% | ? | i | -8 | 25%
CC(C(=O)Nc1ccccc1-c1ccccc1)N1CCN(S(=O)(=O)c2ccccc2)CC1 (centres undefined) | 2.9µM* | 4% | ? | i | -1 | 11%
COC(=O)c1ccc(COc2ccccc2/C=C(\C#N)C(=O)Nc2c(C)cc(C)cc2C)cc1 | 16µM* | nt | 5.8µM* | 12µM* | 5 | 8.2µM*
